Measurements published in PubChem BioAssay AID1159580 (chemical genetic matrix, 2015).
Values joined by “and” are separate entries in the source; they are usually repeats but may differ in a detail not shown here. Equal entries are not always repeated. In all, about 5,500 compounds went through this assay and about 2,000 (36%) were called active. Another 18% or so got no clear call; they are omitted. No stated cut-off is given here; in the data, active means normalized growth mostly below about 0.91 (no sharp cut-off); inconclusive means no clear call, values can overlap the other calls; inactive means mostly above about 0.92. Some of the results follow.

Assay: chemical genetic growth profiling, strain panel (AID 1159580);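 further: tested at 20 µM; growth read once vehicle control cultures reached saturation at 30 °C; 1 = growth at the plate median or of vehicle wells; lower values mean less growth of the strain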
Conditions: S. cerevisiae deletion strains, growth OD

Measured: normalized growth

CC1=C(C(=O)O)N2C(=O)[C@@H](NC(=O)[C@@H](N)c3ccc(O)cc3)[C@H]2SC1
inactive: locus YAL013W, strain DEP1, hits give low values 0.993 | locus YAL021C, strain ccr4, hits give low values 1.02 | locus YAL026C, strain drs2, hits give low values 1.04 | locus YAL030W, strain snc1, hits give low values 1.03 | locus YBL061C, strain skt5, hits give low values 1.03 | locus YBR009C, strain hhf1, hits give low values 1.03 | locus YBR021W, strain FUR4, hits give low values 1.01 | locus YBR023C, strain chs3, hits give low values 1.06 | locus YBR171W, strain sec66, hits give low values 1.03 | locus YBR229C, strain ROT2, hits give low values 0.958 | locus YBR231C, strain swc5, hits give low values 1.04 | locus YBR279W, strain paf1, hits give low values 1.02 | locus YCL011C, strain gbp2, hits give low values 1.01 | locus YCL016C, strain dcc1, hits give low values 1.03 | locus YCL029C, strain bik1, hits give low values 0.984 | locus YCL061C, strain MRC1, hits give low values 1.04 | locus YCL069W, strain vba3, hits give low values 1.03 | locus YCR088W, strain abp1, hits give low values 1.02 | locus YDL005C, strain med2, hits give low values 1.03 | locus YDL035C, strain GPR1, hits give low values 0.956 | locus YDL040C, strain nat1, hits give low values 1.02 | locus YDL074C, strain BRE1, hits give low values 1.01 | locus YDL101C, strain DUN1, hits give low values 0.99 | locus YDL185W, strain tfp1, hits give low values 0.953 | locus YDL192W, strain arf1, hits give low values 0.971 | locus YDR001C, strain nth1, hits give low values 1.04 | locus YDR069C, strain doa4, hits give low values 1.05 | locus YDR101C, strain arx1, hits give low values 0.965 | locus YDR137W, strain rgp1, hits give low values 1.03 | locus YDR150W, strain NUM1, hits give low values 0.985 | locus YDR159W, strain sac3, hits give low values 1.04 | locus YDR162C, strain NBP2, hits give low values 0.967 | locus YDR195W, strain ref2 1 | locus YDR297W, strain sur2, hits give low values 1.03 | locus YDR318W, strain mcm21, hits give low values 0.994 | locus YDR334W, strain swr1, hits give low values 1.03 | locus YDR335W, strain msn5, hits give low values 1.02 | locus YDR388W, hits give low values 0.979 | locus YDR392W, strain spt3, hits give low values 1.05 | locus YDR502C, strain sam2, hits give low values 0.984 | locus YEL003W, strain gim4, hits give low values 1.03 | locus YEL037C, strain rad23, hits give low values 1.03 | locus YEL061C, strain CIN8 (second series), hits give low values 1.04 | locus YEL061C, strain CIN8, hits give low values 0.988 | locus YER015W, strain faa2, hits give low values 1.01 | locus YER016W, strain bim1, hits give low values 1.02 | locus YER110C, hits give low values 0.973 | locus YER111C, strain swi4, hits give low values 1.03 | locus YER155C, strain BEM2 (second series), hits give low values 1.07 | locus YER155C, strain BEM2, hits give low values 0.995 | locus YER167W, strain BCK2, hits give low values 0.995 | locus YFR010W, strain ubp6, hits give low values 1.06 | locus YGL078C, strain dbp3, hits give low values 1 | locus YGL086W, strain mad1, hits give low values 0.982 | locus YGL167C, strain pmr1, hits give low values 1.03 | locus YGL173C, strain kem1, hits give low values 1.04 | locus YGL227W, strain vid30, hits give low values 1.03 | locus YGL240W, strain doc1, hits give low values 1.03 | locus YGL248W, strain PDE1, hits give low values 1.01 | locus YGL253W, strain hxk2, hits give low values 1.02 | locus YGR135W, strain pre9, hits give low values 1.03 | locus YGR229C, strain SMI1, hits give low values 0.978 | locus YGR252W, strain gcn5, hits give low values 0.999 | locus YHR013C, strain ard1, hits give low values 1.06 | locus YHR027C, strain rpn1, hits give low values 1.02 | locus YHR030C, strain SLT2, hits give low values 0.986 and 0.97 | locus YHR079C, strain IRE1 (second series), hits give low values 0.985 | locus YHR079C, strain IRE1, hits give low values 0.99 | locus YHR094C, strain hxt1, hits give low values 0.983 | locus YHR129C, strain ARP1, hits give low values 0.987 | locus YHR142W, strain chs7, hits give low values 1.04 | locus YHR200W, strain rpn10, hits give low values 0.967 | locus YIL066C, strain RNR3, hits give low values 0.98 | locus YIL073C, strain SPO22, hits give low values 0.981 | locus YIL125W, strain kgd1, hits give low values 0.988 | locus YIR030C, strain dcg1, hits give low values 0.982 | locus YJL092W, strain hpr5, hits give low values 1.04 | locus YJL095W, strain BCK1 (second series), hits give low values 1.02 | locus YJL095W, strain BCK1, hits give low values 1.05 and 0.976 | locus YJL115W, strain asf1, hits give low values 1.04 | locus YJL129C, strain trk1, hits give low values 1.04 | locus YJL134W, strain LCB3, hits give low values 0.983 | locus YJL154C, strain vps35, hits give low values 1.01 | locus YJL164C, strain tpk1, hits give low values 1.03 | locus YJL166W, strain qcr8, hits give low values 1.03 | locus YJL168C, strain set2, hits give low values 0.982 | locus YJL187C, strain SWE1 (second series), hits give low values 1 | locus YJR043C, strain POL32, hits give low values 0.97 | locus YJR066W, strain TOR1, hits give low values 0.979 | locus YKL009W, strain mrt4, hits give low values 1.05 | locus YKL068W, hits give low values 0.978 | locus YKL085W, strain MDH1 (second series), hits give low values 0.991 | locus YKL085W, strain MDH1, hits give low values 0.991 | locus YKL160W, strain elf1, hits give low values 1.02 | locus YKR001C, strain vps1, hits give low values 0.993 | locus YKR026C, strain gcn3, hits give low values 0.999 | locus YKR091W, strain srl3, hits give low values 1.03 | locus YLL001W, strain dnm1, hits give low values 1.04 | locus YLL026W, hits give low values 1.03 | locus YLL041C, strain sdh2, hits give low values 1.03 | locus YLR027C, strain aat2, hits give low values 1.03 | locus YLR039C, strain RIC1, hits give low values 0.992 | locus YLR058C, strain SHM2, hits give low values 0.988 | locus YLR102C, strain apc9, hits give low values 0.985 | locus YLR113W, strain HOG1, hits give low values 0.932 | locus YLR221C, strain rsa3, hits give low values 1.04 | locus YLR258W, strain gsy2, hits give low values 1.02 | locus YLR262C, strain YPT6 (second series), hits give low values 1.07 | locus YLR262C, strain YPT6, hits give low values 0.941 | locus YLR268W, strain sec22, hits give low values 0.977 | locus YLR320W, strain mms22, hits give low values 1.03 | locus YLR330W, strain CHS5, hits give low values 0.988 | locus YLR342W, strain FKS1 (second series), hits give low values 0.979 | locus YLR342W, strain FKS1, hits give low values 1.03 | locus YLR357W, strain rsc2, hits give low values 1.04 | locus YLR370C, strain arc18, hits give low values 1.02 | locus YLR371W, strain rom2, hits give low values 0.968 | locus YLR384C, strain iki3, hits give low values 1.03 | locus YLR418C, strain cdc73, hits give low values 1.02 | locus YML016C, strain PPZ1, hits give low values 0.99 | locus YML032C, strain rad52, hits give low values 0.984 | locus YML120C, strain ndi1, hits give low values 1.03 | locus YML124C, strain tub3, hits give low values 0.981 | locus YMR058W, strain fet3, hits give low values 1 | locus YMR078C, strain ctf18, hits give low values 0.982 | locus YMR125W, strain sto1, hits give low values 1.04 | locus YMR129W, hits give low values 1.03 | locus YMR205C, strain PFK2, hits give low values 1.03 | locus YMR223W, strain ubp8, hits give low values 1.01 | locus YMR231W, strain pep5, hits give low values 1.02 | locus YMR263W, strain SAP30, hits give low values 0.996 | locus YMR307W, strain GAS1, hits give low values 0.967 | locus YNL067W, strain RPL9B, hits give low values 1 | locus YNL071W, strain lat1, hits give low values 1.02 | locus YNL128W, strain TEP1, hits give low values 0.983 | locus YNL183C, strain NPR1, hits give low values 0.929 | locus YNL209W, strain ssb2, hits give low values 1.01 | locus YNL233W, strain BNI4, hits give low values 1.02 | locus YNL248C, strain rpa49, hits give low values 1.04 | locus YNL250W, strain rad50, hits give low values 0.984 | locus YNL271C, strain bni1, hits give low values 0.984 | locus YNL298W, strain CLA4, hits give low values 0.981 | locus YNL307C, strain MCK1, hits give low values 0.983 | locus YNL322C, strain KRE1 (second series), hits give low values 1.03 | locus YNL322C, strain KRE1, hits give low values 0.998 | locus YNR049C, strain mso1, hits give low values 1.03 | locus YNR052C, strain pop2, hits give low values 0.982 | locus YOL006C, strain TOP1, hits give low values 1.1 | locus YOL012C, strain htz1 0.974 | locus YOL147C, strain pex11, hits give low values 0.994 | locus YOR001W, strain rrp6, hits give low values 1.06 | locus YOR061W, strain CKA2, hits give low values 0.968 | locus YOR069W, strain VPS5, hits give low values 0.987 | locus YOR070C, strain gyp1, hits give low values 1.02 | locus YOR080W, strain dia2, hits give low values 1.03 | locus YOR083W, strain WHI5, hits give low values 1.03 | locus YOR106W, strain vam3, hits give low values 1.03 | locus YOR136W, strain idh2, hits give low values 0.978 | locus YOR144C, strain elg1, hits give low values 0.981 | locus YOR184W, strain ser1, hits give low values 0.988 | locus YOR231W, strain MKK1, hits give low values 0.966 | locus YOR265W, strain rbl2, hits give low values 1.02 | locus YOR270C, strain vph1, hits give low values 1.04 | locus YOR290C, strain snf2, hits give low values 1.03 | locus YOR316C, strain cot1, hits give low values 0.957 | locus YPL051W, strain arl3, hits give low values 1.04 | locus YPL078C, strain atp4, hits give low values 1.05 | locus YPL106C, strain sse1, hits give low values 1.02 | locus YPL240C, strain hsp82, hits give low values 1.02 | locus YPL241C, strain CIN2, hits give low values 0.989 | locus YPL256C, strain CLN2, hits give low values 0.976 | locus YPR119W, strain clb2, hits give low values 0.972 | locus YPR141C, strain kar3, hits give low values 0.958 | locus YPR163C, strain tif3, hits give low values 0.981 | locus YPR167C, strain met16, hits give low values 0.989 | strain wtn01, hits give low values 0.987
